Experimental data published in PubChem BioAssay (EPA / NIEHS).
“And” between values parts separate entries of the source, which are not always exact repeats. Equal entries are not always repeated. Where a structure was tested more than once in an assay, its records may differ in their call. The source made the active and inactive calls. The calls were made as follows: active = hit-call score of the fitted dose curve at least 0.9, where 1 is the maximum; inactive = score below 0.9.

Experiments:
[1] = read-out: Human Leukocyte Antigen - DR isotype (HLADR), HLA-DRA (gene 3122); assay: BSK_BE3C_HLADR: BioMAP Diversity Plus: BE3C Assay for Human Leukocyte Antigen - DR isotype (HLADR) Biomarker Activity (AID 2283032); settings: primary human bronchial epithelial cells; actives raise or lower the signal
Outline: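 Signal came from an ELISA for HLA-DR in human bronchial epithelial primary cells harvested 24 h after treatment; gain- and loss-of-signal fitting used DMSO controls as reference.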

[2] = read-out: Vascular cell adhesion molecule 1 (VCAM1), VCAM1 (gene 7412); assay: BSK_4H_VCAM1: BioMAP Diversity Plus: 4H Assay for Vascular cell adhesion molecule 1 (VCAM1) Biomarker Activity (AID 2283033); settings: primary human endothelial cells (HUVEC); actives raise or lower the signal
Outline: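 Endpoint derived from bidirectional fitting against DMSO controls of VCAM-1 ELISA signal in umbilical vein endothelial cells sampled at 24 h following treatment.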

[3] = read-out: Interferon-gamma inducible Protein 10 (IP10), CXCL10 (gene 3627); assay: BSK_BE3C_IP10: BioMAP Diversity Plus: BE3C Assay for Interferon-gamma inducible Protein 10 (IP10) Biomarker Activity (AID 2283034); settings: primary human bronchial epithelial cells; actives raise or lower the signal
Outline: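 Using primary human bronchial epithelial cultures, the assay captures IP-10 by ELISA one day (24 h) after exposure. Parallel SRB staining of total protein flags overt cytotoxicity. Fits run bidirectionally relative to DMSO.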

[4] = read-out: Monokine induced gamma interferon (MIG), CXCL9 (gene 4283); assay: BSK_BE3C_MIG: BioMAP Diversity Plus: BE3C Assay for Monokine induced gamma interferon (MIG) Biomarker Activity (AID 2283035); settings: primary human bronchial epithelial cells; actives raise or lower the signal
Outline: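 MIG level was determined by ELISA after 24 h chemical treatment of primary human bronchial epithelial cells. Values were fitted bidirectionally with DMSO as the negative control and activity baseline.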

[5] = read-out: Transforming growth factor beta 1 (TGFb1), TGFB1 (gene 7040); assay: BSK_BE3C_TGFb1: BioMAP Diversity Plus: BE3C Assay for Transforming growth factor beta 1 (TGFb1) Biomarker Activity (AID 2283036); settings: primary human bronchial epithelial cells; actives raise or lower the signal
Outline: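 In this human primary bronchial epithelial system, an ELISA quantified TGF-b1 one day after dosing. Endpoint changes in either direction were fitted relative to DMSO.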

[6] = read-out: Plasminogen activator inhibitor-1 (PAI1), SERPINE1 (gene 5054); assay: BSK_BE3C_PAI1: BioMAP Diversity Plus: BE3C Assay for Plasminogen activator inhibitor-1 (PAI1) Biomarker Activity (AID 2283037); settings: primary human bronchial epithelial cells; actives raise or lower the signal
Outline: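 PAI-1 biomarker levels in treated human bronchial epithelial cells are determined by ELISA at 24 h. Both increases and decreases relative to DMSO are fitted.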

[7] = read-out: urokinase plasminogen activator (uPA), PLAU (gene 5328); assay: BSK_BE3C_uPA: BioMAP Diversity Plus: BE3C Assay for urokinase plasminogen activator (uPA) Biomarker Activity (AID 2283038); settings: primary human bronchial epithelial cells; actives raise or lower the signal
Outline: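 Using confluent primary human lung bronchial epithelial cultures, we dosed chemicals, waited 24 h, then ran a uPA ELISA, fitting bidirectionally against DMSO.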

[8] = read-out: Urokinase-type plasminogen activator receptor (uPAR), PLAUR (gene 5329); assay: BSK_BE3C_uPAR: BioMAP Diversity Plus: BE3C Assay for Urokinase-type plasminogen activator receptor (uPAR) Biomarker Activity (AID 2283039); settings: primary human bronchial epithelial cells; actives raise or lower the signal
Outline: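 A uPAR ELISA serves as the readout, taken 24 h after treating primary human bronchial epithelial cells. Responses in either direction are fitted against DMSO, which defines baseline activity.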

[9] = read-out: Interleukin-6 (IL6), IL6 (gene 3569); assay: BSK_CASM3C_IL6: BioMAP Diversity Plus: CASM3C Assay for Interleukin-6 (IL6) Biomarker Activity for (AID 2283040); settings: primary human coronary artery smooth muscle cells; actives raise or lower the signal
[10] = read-out: Tissue plasminogen activator (tPA), PLAT (gene 5327); assay: BSK_BE3C_tPA: BioMAP Diversity Plus: BE3C Assay for Tissue plasminogen activator (tPA) Biomarker Activity (AID 2283041); settings: primary human bronchial epithelial cells; actives raise or lower the signal
Outline: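 Bidirectional curve fitting relative to DMSO defined activity, with tPA detected by ELISA in chemically treated human bronchial epithelial primary cells at 24 hours.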

[11] = read-out: Interleukin-8 (IL8), CXCL8 (gene 3576); assay: BSK_CASM3C_IL8: BioMAP Diversity Plus: CASM3C Assay for Interleukin-8 (IL8) Biomarker Activity (AID 2283042); settings: primary human coronary artery smooth muscle cells; actives raise or lower the signal;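 also: IL-8 protein level quantified by ELISA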
[12] = read-out: Human Leukocyte Antigen - DR isotype (HLADR), HLA-DRA (gene 3122); assay: BSK_CASM3C_HLADR: BioMAP Diversity Plus: CASM3C Assay for Human Leukocyte Antigen - DR isotype (HLADR) Biomarker Activity (AID 2283043); settings: primary human coronary artery smooth muscle cells; actives raise or lower the signal;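 also: cell-surface HLA-DR protein level quantified by ELISA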
[13] = read-out: Macrophage colony-stimulating factor (MCSF), CSF1 (gene 1435); assay: BSK_CASM3C_MCSF: BioMAP Diversity Plus: CASM3C Assay for Macrophage colony-stimulating factor (MCSF) Biomarker Activity (AID 2283044); settings: primary human coronary artery smooth muscle cells; actives raise or lower the signal;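 also: M-CSF protein amount quantified by ELISA after 24 h exposure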
[14] = read-out: Low-density lipoprotein receptor (LDLR), LDLR (gene 3949); assay: BSK_CASM3C_LDLR: BioMAP Diversity Plus: CASM3C Assay for Low-density lipoprotein receptor (LDLR) Biomarker Activity (AID 2283045); settings: primary human coronary artery smooth muscle cells; actives raise or lower the signal;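 also: LDLR protein level on the cell surface quantified by ELISA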
[15] = read-out: Monocyte Chemoattractant Protein-1 (MCP1), CCL2 (gene 6347); assay: BSK_CASM3C_MCP1: BioMAP Diversity Plus: CASM3C Assay for Monocyte Chemoattractant Protein-1 (MCP1) Biomarker Activity (AID 2283046); settings: primary human coronary artery smooth muscle cells; actives raise or lower the signal;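 also: MCP-1 level quantified by ELISA 24 h after dosing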
[16] = BSK_CASM3C_Proliferation: Cell Proliferation Assessment in the BioMAP Diversity Plus: CASM3C Assay (AID 2283047); settings: primary human coronary artery smooth muscle cells;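 also: sulforhodamine B total protein stain as relative cell number at 560 nm; sub-confluent cells exposed 48 h before staining; fitted both ways against DMSO so gain or loss of cell number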
[17] = read-out: Monokine induced gamma interferon (MIG), CXCL9 (gene 4283); assay: BSK_CASM3C_MIG: BioMAP Diversity Plus: CASM3C Assay for Monokine induced gamma interferon (MIG) Biomarker Activity (AID 2283048); settings: primary human coronary artery smooth muscle cells; actives raise or lower the signal;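 also: MIG protein level measured by ELISA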
[18] = read-out: serum amyloid A (SAA), SAA1 (gene 6288); assay: BSK_CASM3C_SAA: BioMAP Diversity Plus: CASM3C Assay for serum amyloid A (SAA) Biomarker Activity (AID 2283049); settings: primary human coronary artery smooth muscle cells; actives raise or lower the signal;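 also: SAA protein level quantified by ELISA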
[19] = BSK_CASM3C_SRB: Viability Assessment in the BioMAP Diversity Plus: CASM3C Assay (AID 2283050); settings: primary human coronary artery smooth muscle cells;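 also: cells exposed to compound for 24 h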
[20] = read-out: Thrombomodulin, THBD (gene 7056); assay: BSK_CASM3C_Thrombomodulin: BioMAP Diversity Plus: CASM3C Assay for Thrombomodulin Biomarker Activity (AID 2283051); settings: primary human coronary artery smooth muscle cells; actives raise or lower the signal;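 also: thrombomodulin protein level measured by ELISA 24 h after dosing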

Measured: AC50

CCOP(=S)(OCC)SCn1c(=O)oc2cc(Cl)ccc21
active: [2] 26.1 µM | [8] 147 nM | [11] 4.25 µM | [20] 19.9 µM
inactive: all other assays above

Cc1cc(Cl)ccc1OCC(=O)O
inactive: all assays above

COP(N)(=O)SC (stereo not given)
active: [1] 5.27 µM
inactive: all other assays above

CCCN(CCC)c1c([N+](=O)[O-])cc(S(N)(=O)=O)cc1[N+](=O)[O-]
inactive: [14] | [20]
active: [1] 35 µM [middle of 4 runs] | [2] 38.1 µM [middle of 4 runs] | [3] 36.9 µM [middle of 4 runs] | [4] 38.4 µM [middle of 4 runs] | [5] 31.3 µM and 31.1 µM and 36.7 µM | [7] 33.6 µM [middle of 4 runs] | [8] 38.1 µM [middle of 4 runs] | [9] 35.2 µM [middle of 4 runs] | [10] 30.3 µM [middle of 4 runs] | [11] 33.5 µM [middle of 4 runs] | [12] 34.4 µM [middle of 4 runs] | [13] 36.1 µM [middle of 4 runs] | [14] 39.7 µM | [15] 37.1 µM [middle of 4 runs] | [16] 35.1 µM [middle of 4 runs] | [17] 34.7 µM [middle of 4 runs] | [18] 37.1 µM [middle of 4 runs] | [19] 35.6 µM [middle of 4 runs] | [20] 37.6 µM and 34.1 µM

O=C(O)COc1nc(Cl)c(Cl)cc1Cl
active: [5] 245 nM
inactive: all other assays above

COC(=O)c1ccccc1C(=O)OC
not listed: [6]
inactive: all other assays above

O=C(O)c1nc(Cl)ccc1Cl
inactive: [1] | [2] | [3] | [4] | [5] | [7] | [8] | [9] | [10] | [11] | [12] | [13] | [14] | [15] | [16] | [17] | [18] | [19] | [20]
active: [1] 28.8 µM | [15] 147 nM

CC1=C(C(=O)Nc2ccccc2)SCCO1
active: [7] 3.97 µM | [13] 524 nM
inactive: all other assays above

CCON=C(CC)C1=C(O)CC(c2c(C)cc(C)cc2C)CC1=O (stereo not given)
not listed: [6]
inactive: all other assays above

CCNc1nc(Cl)nc(NC(C)C)n1
inactive: all assays above

CCNc1nc(Cl)nc(NCC)n1
inactive: all assays above
